Compound activity as filed in PubChem BioAssay.
Compounds with a hit are over-represented: about 4% of the library has one in this group of screens.
EBV LMP1 NFkB: Epstein-Barr LMP1 NF-kappaB reporter inhibition. LMP1-induced NF-kappaB luciferase reporter cells, luminescence. inhibition, % at 12.5 µM. hit rate 0.69% among 350,000. AID 504558; in the data active means inhibition above about 41%; inconclusive means no clear call, values can overlap the other calls
TROY NFkB inh: TROY signaling inhibition; hit rate 0.98% among 360,000; Q293 LMP1-TROYcd NF-kB luciferase reporter, 4 h; inhibition, % at 10 µM;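 active means compounds whose plate-normalised and pattern-corrected inhibition of the luciferase reporter signal at the single screening dose is 50% or more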
Peg3 prom inh-1: reduces Peg3 promoter-driven luciferase expression in HeLa; HeLa PEG-Prom luciferase reporter, luminescence, overnight; AID 588405; inhibition, % at 20 µM; hit rate 1.7% among 360,000;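 active means inhibition of at least 50% at 20 µM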
HIF-2a inh: HIF-2a inhibition; hit rate 0.72% among 360,000; 786-0 RCC cells HIF-2a reporter, luciferase luminescence, overnight; inhibition, % at 18.8 µM; AID 624352;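 active means inhibition of the luminescence signal of 40% or more relative to plate controls, in a single-dose primary screen at 18.75 µM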
MITF TRPM1 inh: MITF TRPM1 promoter inhibition in SK-MEL-5 cells; SK-MEL-5 TRPM1 promoter luciferase, 24 h; inhibition, % at 12.5 µM; hit rate 0.83% among 330,000;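 active means mean inhibition across replicates of 60% or more, whatever share of single replicates reaches that level; inconclusive means some that reach 60%, reason not given; inactive means mean inhibition across replicates below 60%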
TWEAK-Fn14 inh: blocks TWEAK-Fn14 interaction in a reporter cell assay | TWEAK-stimulated Fn14 reporter cells, luciferase luminescence, 8 h | inhibition, % at 10 µM | hit rate 2% among 360,000 | AID 1159606; in the data active means inhibition above about 50%
Peg3 prom inh-2: Peg3 promoter inhibition confirmation | shares compounds with Peg3 prom inh-1 | HeLa PEG-Prom luciferase reporter, luminescence, overnight | hit rate 84% among 1,300 | inhibition, % at 20 µM;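 active means at 20 µM dose, 40% or more inhibition averaged across four replicates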
Hits are given with their value; – = inactive; ? = inconclusive; · = no result given; ! = a repeat was not active.

SMILES	EBV LMP1 NFkB	TROY NFkB inh	Peg3 prom inh-1	HIF-2a inh	MITF TRPM1 inh	TWEAK-Fn14 inh	Peg3 prom inh-2
CCOC(=O)c1ccc(NC(=O)C2CCN(S(=O)(=O)c3ccccc3)CC2)cc1	–	–	–	–	–	–	·
COc1ccc(/C=C/C(=O)N(C)C2CCCCC2)cc1Br	–	–	–	–	–	–	·
O=C(CSc1nnc(CNC(=O)c2ccccc2)o1)NCc1ccc2c(c1)OCO2	–	–	–	–	–	–	·
CCOc1cccc2cc(C(=O)N3CCOCC3)c(=O)oc12	–	–	–	–	–	–	·
Nc1ncn([C@@H]2O[C@H](CO)[C@@H](O)[C@H]2O)c(=O)n1	–	–	72	–	79	72	50
COc1ccc(C(=O)c2sc(Nc3ccccc3)c(C(=O)Nc3ccc(OC)c(OC)c3)c2N)cc1	–	–	–	–	–	–	·
CN(C)CCCN(C(=O)c1ccc(S(=O)(=O)N(C)Cc2ccccc2)cc1)c1nc2cc3c(cc2s1)OCO3	–	–	68	–	85	–	89
CCN(c1ccccc1)S(=O)(=O)c1ccc(C(=O)N(CCCN(C)C)c2nc3cc4c(cc3s2)OCO4)cc1	–	–	52	–	–	–	81
CC1CCCCN1CC(=O)NC(c1ccccc1)c1ccccc1 (stereo not drawn)	–	–	–	–	–	–	·
Cc1cc(C)c2nc(N3C(=O)C(O)=C(C(=O)c4ccco4)C3c3cccc(O)c3)sc2c1 (stereo not drawn)	–	–	–	–	–	–	·
COc1cc2c(cc1OC)CN(c1nc(-c3cccnc3)nc3ccccc13)CC2	–	–	65	–	–	–	71
CC(C)(C)OC(=O)N1CCC(C(=O)Nc2cccc(C(=O)N3CCCCC3)c2)CC1	–	–	–	–	–	–	·
CCOc1ccc(N2CC(C(=O)Nc3ccc4c(c3)OCO4)CC2=O)cc1 (stereo not drawn)	–	–	–	–	–	–	·
CCCCNC(=O)CN(Cc1ccco1)S(=O)(=O)c1ccc(C(C)=O)cc1	–	–	–	–	·	–	·
CCNC(=O)C[C@@H]1C=C[C@@H](NS(=O)(=O)c2ccc(F)cc2)[C@@H](CO)O1	·	·	·	–	·	·	·
Cc1ccc(-c2nnc(-c3ccc(NC(=O)Cc4cccs4)cc3)o2)cc1	–	–	55	–	–	–	–
COc1ccc(-c2nc3c(C(=O)NCCN(C)C)cccc3c3ccccc23)cc1	–	–	95	–	–	–	99
COc1ccc(/C=C2\SC(=S)N(CCCC(=O)NNC(=O)c3ccccc3O)C2=O)cc1	–	–	71	90	92	–	72
O=C1C(c2ccnc3ccccc23)=C(O)c2ccccc21	–	59	88	–	–	94	–
CCCN1CCN(CCCNC(=O)c2cc3c(s2)-c2c(C)cccc2OC3)CC1	–	–	–	–	–	–	·
CC(NC(=O)COC(=O)c1ccccc1F)C1CC2CCC1C2 (stereo not drawn)	–	–	–	–	–	–	·
COc1cccc(NC(=O)CN(C)C(=O)c2cc(-c3ccc(F)cc3)nc3ccccc23)c1	–	–	63.1	–	–	–	72.8
COc1ccccc1NC(=S)NC1CCCCCCCCCCC1	–	–	55	–	–	–	91
Nc1c(C(=O)Nc2ccc(S(=O)(=O)N3CCCC3)cc2)sc2nc3cc4c(cc3cc12)CCC4	–	–	–	–	–	–	·
Cc1nc(SCC(=O)Nc2ccc(S(=O)(=O)N3CCOCC3)cc2)c2c(C)c(C)sc2n1	–	51.2	70.0	–	–	–	–
CCc1ccn2cc(-c3ccc4c(c3)OCO4)nc2c1	72	66	84	60	65	–	72
CC1CCCC(C)N1C(=C(Cl)Cl)C(=C1SCCS1)[N+](=O)[O-] (stereo not drawn)	–	–	71	–	–	–	59
Cc1cccc2c1-c1sc(C(=O)NCCCN3CCCC(C)C3)cc1CO2 (stereo not drawn)	–	–	76	–	–	–	99
O=S(=O)(N[C@H]1C[C@@H](NS(=O)(=O)OCC(Cl)(Cl)Cl)C2CCCCC21)OCC(Cl)(Cl)Cl (stereo partly drawn)	–	–	61	–	–	–	84
O=C(NNC(=O)c1cccc2ccccc12)c1ccc(Br)cc1	–	–	–	–	–	–	·
